From the supplement of paper PMC10849652
The full data set covers some 8,800 targets. This sample favours those with a hit. About 0.5% of all pairs of compound and target were hits.

Tests used:
Test in all cases: log2 fold change, soluble protein after heating vs DMSO (PISA); higher = thermal stabilisation; K562 lysate, 10 uM; active = over 0.2 and 3.5 SD of the protein, either way, in both replicates (recomputed)
lapatinib = compound: CS(=O)(=O)CCNCc1ccc(-c2ccc3ncnc(Nc4ccc(OCc5cccc(F)c5)c(Cl)c4)c3c2)o1 [lapatinib]
In short: (§1)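 Log-two fold change in thermal stability relative to solvent controls is reported from duplicates. For each sample, crude K562 extract from dounce-homogenised pellets in PBS pH 7.4 with 1 mM MgCl2, at 1 mg/mL protein, was treated with 10 μM compound for 30 min. Aliquots heated for 3 min across 48°C-58°C were pooled, brought to 0.5% NP-40 at 4°C and cleared at 21,000xg for 90 min. The supernatant was quantified by TMTpro 16plex LC-MS/MS with channel sums equalised.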

pictilisib = compound: CS(=O)(=O)N1CCN(Cc2cc3nc(-c4cccc5[nH]ncc45)nc(N4CCOCC4)c3s2)CC1 [pictilisib]
In short: as §1

crizotinib = compound: C[C@@H](Oc1cc(-c2cnn(C3CCNCC3)c2)cnc1N)c1c(Cl)ccc(F)c1Cl [crizotinib]
In short: as §1

[1] = compound: C[C@H](C1=CC=C(C=C1)C(=O)NC2=C3C=CNC3=NC=C2)N
In short: as §1

duvelisib = compound: C[C@H](Nc1ncnc2nc[nH]c12)c1cc2cccc(Cl)c2c(=O)n1-c1ccccc1 [duvelisib]
In short: as §1

gandotinib = compound: Cc1cc(Nc2cc(CN3CCOCC3)c3nc(C)c(Cc4ccc(Cl)cc4F)n3n2)n[nH]1 [gandotinib]
In short: as §1

tozasertib = compound: Cc1cc(Nc2cc(N3CCN(C)CC3)nc(Sc3ccc(NC(=O)C4CC4)cc3)n2)n[nH]1 [tozasertib]
In short: as §1

doramapimod = compound: Cc1ccc(-n2nc(C(C)(C)C)cc2NC(=O)Nc2ccc(OCCN3CCOCC3)c3ccccc23)cc1 [doramapimod]
In short: as §1

bafetinib = compound: Cc1ccc(NC(=O)c2ccc(CN3CC[C@H](N(C)C)C3)c(C(F)(F)F)c2)cc1Nc1nccc(-c2cncnc2)n1 [bafetinib]
In short: as §1

[2] = compound: Cc1cccc(CC(=O)N2CCc3c2ccc(-c2cn(C)c4ncnc(N)c24)c3F)n1
In short: as §1

nilotinib = compound: Cc1cn(-c2cc(NC(=O)c3ccc(C)c(Nc4nccc(-c5cccnc5)n4)c3)cc(C(F)(F)F)c2)cn1 [nilotinib]
In short: as §1

[3] = compound: Cc1nc(Nc2n[nH]c3c2CN(C(=O)N[C@H](CN(C)C)c2ccccc2)C3(C)C)c2sccc2n1
In short: as §1

dasatinib = compound: Cc1nc(Nc2ncc(C(=O)Nc3c(C)cccc3Cl)s2)cc(N2CCN(CCO)CC2)n1 [dasatinib]
In short: as §1

[4] = compound: Cc1ncc(-c2ccnc(Nc3ccc(S(C)(=O)=O)cc3)n2)n1C(C)C
In short: as §1

[5] = compound: Cn1cc(-c2ccc3c(c2)CCN3C(=O)Cc2cccc(C(F)(F)F)c2)c2c(N)ncnc21
In short: as §1

quisinostat = compound: Cn1cc(CNCC2CCN(c3ncc(C(=O)NO)cn3)CC2)c2ccccc21 [quisinostat]
In short: as §1

tipifarnib = compound: Cn1cncc1[C@@](N)(c1ccc(Cl)cc1)c1ccc2c(c1)c(-c1cccc(Cl)c1)cc(=O)n2C [tipifarnib]
In short: as §1

[6] = compound: NC(=O)Nc1cc(-c2cccc(F)c2)sc1C(=O)N[C@H]1CCCNC1
In short: as §1

[7] = compound: NC(=O)c1cnc(N[C@@H]2CCCC[C@@H]2N)nc1Nc1cccc(-n2nccn2)c1
In short: as §1

[8] = compound: NC1(c2ccc(-c3nc4ccn5c(=O)[nH]nc5c4cc3-c3ccccc3)cc2)CCC1
In short: as §1

Measured: log2 fold change

CHML (UniProt P26374)
Sequence of UniProt P26374 (P26374 whole entry, looked up): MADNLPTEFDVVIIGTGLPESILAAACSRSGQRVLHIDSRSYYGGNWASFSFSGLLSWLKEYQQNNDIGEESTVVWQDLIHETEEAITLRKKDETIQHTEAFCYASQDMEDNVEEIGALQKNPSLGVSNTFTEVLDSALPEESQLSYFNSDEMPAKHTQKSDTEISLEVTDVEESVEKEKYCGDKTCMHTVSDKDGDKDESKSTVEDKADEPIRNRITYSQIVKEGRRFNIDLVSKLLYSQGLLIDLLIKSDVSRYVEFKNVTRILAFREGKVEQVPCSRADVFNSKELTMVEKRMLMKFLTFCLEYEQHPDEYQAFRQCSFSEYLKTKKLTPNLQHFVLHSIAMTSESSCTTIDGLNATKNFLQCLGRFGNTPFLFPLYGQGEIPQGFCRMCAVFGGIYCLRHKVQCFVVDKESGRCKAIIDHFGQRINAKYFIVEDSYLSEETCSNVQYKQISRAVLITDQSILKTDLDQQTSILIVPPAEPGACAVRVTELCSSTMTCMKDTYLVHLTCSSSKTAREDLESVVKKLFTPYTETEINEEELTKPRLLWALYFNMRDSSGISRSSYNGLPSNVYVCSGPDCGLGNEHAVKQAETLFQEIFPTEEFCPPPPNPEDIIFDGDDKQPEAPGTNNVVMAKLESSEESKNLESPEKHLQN
inactive: lapatinib -0.006 | pictilisib -0.003 | crizotinib 0.022 | [1] -0.012 | duvelisib 0.006 | gandotinib 0.013 | tozasertib -0.004 | doramapimod -0.025 | bafetinib 0.094 | [2] 0.004 | nilotinib -0.001 | [3] 0.013 | dasatinib 0.035 | [4] -0.011 | [5] -0.001 | quisinostat 0 | tipifarnib -0.031 | [6] -0.015 | [7] -0.008 | [8] 0.002

CUL1 (UniProt Q13616)
inactive: lapatinib -0.007 | pictilisib 0.004 | crizotinib 0.014 | [1] -0.007 | duvelisib 0.015 | gandotinib 0.03 | tozasertib -0.001 | doramapimod 0.01 | bafetinib 0.03 | [2] -0.002 | nilotinib 0.025 | [3] 0.022 | dasatinib 0.034 | [4] 0.028 | [5] 0.027 | quisinostat 0.017 | tipifarnib 0.001 | [6] -0.021 | [7] -0.011 | [8] -0.004

COASY isoform 2 (UniProt Q13057)
Sequence of UniProt Q13057 (Q13057 whole entry, looked up): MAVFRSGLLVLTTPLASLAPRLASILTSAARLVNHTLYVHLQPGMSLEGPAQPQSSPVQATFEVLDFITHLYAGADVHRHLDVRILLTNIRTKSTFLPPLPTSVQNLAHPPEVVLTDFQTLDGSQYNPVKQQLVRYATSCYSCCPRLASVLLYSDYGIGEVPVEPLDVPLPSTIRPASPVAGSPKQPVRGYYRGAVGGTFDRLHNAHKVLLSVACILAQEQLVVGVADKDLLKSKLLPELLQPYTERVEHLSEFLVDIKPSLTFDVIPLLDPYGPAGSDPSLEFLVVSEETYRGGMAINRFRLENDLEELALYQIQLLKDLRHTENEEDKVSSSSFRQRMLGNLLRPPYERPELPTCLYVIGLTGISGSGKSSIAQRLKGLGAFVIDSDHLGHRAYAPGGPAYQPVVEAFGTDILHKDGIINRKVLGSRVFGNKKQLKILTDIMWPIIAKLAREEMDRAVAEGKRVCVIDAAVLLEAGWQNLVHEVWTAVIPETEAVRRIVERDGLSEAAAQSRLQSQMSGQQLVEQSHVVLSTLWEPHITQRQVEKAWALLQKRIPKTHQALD
inactive: lapatinib -0.01 | pictilisib 0.021 | crizotinib -0.084 | [1] -0.072 | duvelisib 0.004 | gandotinib 0.009 | tozasertib -0.022 | doramapimod -0.007 | bafetinib -0.043 | [2] 0.029 | nilotinib -0.043 | [3] -0.015 | dasatinib -0.071 | [4] -0.023 | [5] 0.069 | quisinostat -0.078 | tipifarnib 0.012 | [6] 0.041 | [7] -0.023 | [8] -0.046

COG4 (UniProt Q9H9E3)
inactive: lapatinib -0.02 | pictilisib -0.164 | crizotinib -0.088 | [1] -0.014 | duvelisib 0.022 | gandotinib -0.207 | tozasertib 0.018 | doramapimod 0.026 | bafetinib 0.025 | [2] 0.036 | nilotinib -0.038 | [3] -0.01 | dasatinib -0.093 | [4] 0.008 | [5] 0.048 | quisinostat -0.047 | tipifarnib 0.006 | [6] 0.004 | [7] 0.001 | [8] 0.055

COG7 (UniProt P83436)
inactive: lapatinib -0.014 | pictilisib -0.008 | crizotinib -0.025 | [1] -0.068 | duvelisib -0.01 | gandotinib -0.059 | tozasertib -0.028 | doramapimod 0.028 | bafetinib -0.044 | [2] 0.058 | nilotinib 0.02 | [3] 0.007 | dasatinib -0.089 | [4] 0.011 | [5] 0.024 | quisinostat 0 | tipifarnib -0.001 | [6] 0.033 | [7] -0.019 | [8] 0.001

CYP24A1 (UniProt Q07973)
Sequence of UniProt Q07973 (Q07973 whole entry, looked up): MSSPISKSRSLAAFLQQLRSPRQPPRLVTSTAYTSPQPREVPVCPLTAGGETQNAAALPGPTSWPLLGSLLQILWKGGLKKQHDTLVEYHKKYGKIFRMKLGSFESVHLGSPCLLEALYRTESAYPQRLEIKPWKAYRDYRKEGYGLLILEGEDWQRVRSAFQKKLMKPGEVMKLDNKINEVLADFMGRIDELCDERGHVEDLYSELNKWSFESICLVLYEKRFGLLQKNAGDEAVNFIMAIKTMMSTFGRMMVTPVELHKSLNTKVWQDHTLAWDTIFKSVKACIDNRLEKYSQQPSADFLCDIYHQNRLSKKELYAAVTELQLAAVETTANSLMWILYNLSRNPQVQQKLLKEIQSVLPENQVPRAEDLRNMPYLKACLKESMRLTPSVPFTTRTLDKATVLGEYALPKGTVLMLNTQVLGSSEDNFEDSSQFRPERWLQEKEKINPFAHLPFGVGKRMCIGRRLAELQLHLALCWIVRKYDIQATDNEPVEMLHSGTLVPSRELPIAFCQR
inactive: lapatinib -0.099 | pictilisib 0.015 | crizotinib -0.289 | duvelisib 0.077 | gandotinib 0.235 | tozasertib -0.02 | doramapimod 0.006 | bafetinib -0.209 | [2] 0.325 | nilotinib 0.036 | [3] -0.029 | dasatinib -0.049 | [4] 0.015 | [5] 0.008 | quisinostat -0.33 | tipifarnib -0.018 | [6] 0.04 | [7] 0.068 | [8] -0.161
active: [1] -0.462

DNAJC3 (UniProt Q13217)
inactive: lapatinib 0.01 | pictilisib -0.015 | crizotinib 0.047 | [1] 0.001 | duvelisib 0.046 | gandotinib 0.012 | tozasertib 0.014 | doramapimod -0.064 | bafetinib -0.002 | [2] -0.014 | nilotinib 0.029 | [3] -0.019 | dasatinib 0.074 | [4] 0.008 | [5] 0.023 | quisinostat 0.11 | tipifarnib -0.085 | [6] -0.055 | [7] 0.012 | [8] 0.005

CSNK2A1 (UniProt P68400)
inactive: lapatinib -0.038 | pictilisib 0.016 | crizotinib 0.007 | [1] -0.021 | duvelisib -0.002 | gandotinib -0.007 | tozasertib -0.006 | doramapimod -0.003 | bafetinib 0.027 | [2] -0.018 | nilotinib -0.022 | [3] 0.061 | dasatinib 0 | [4] 0.058 | [5] -0.029 | quisinostat 0.049 | tipifarnib -0.013 | [6] 0.019 | [7] 0.003 | [8] -0.068

CRABP2 (UniProt P29373)
Sequence of UniProt P29373 (P29373 whole entry, looked up): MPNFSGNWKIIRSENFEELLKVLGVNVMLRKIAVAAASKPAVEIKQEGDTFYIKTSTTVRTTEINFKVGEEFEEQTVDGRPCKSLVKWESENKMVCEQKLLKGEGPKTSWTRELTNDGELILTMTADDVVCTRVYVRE
inactive: lapatinib -0.008 | pictilisib -0.026 | crizotinib -0.025 | [1] 0.041 | duvelisib -0.056 | gandotinib 0.091 | tozasertib 0.241 | doramapimod 0.078 | bafetinib 0.014 | [2] -0.138 | nilotinib -0.063 | [3] -0.125 | dasatinib 0.076 | [4] -0.066 | [5] 0.006 | quisinostat -0.004 | tipifarnib 0.061 | [6] -0.049 | [7] -0.036 | [8] -0.02

CNST (UniProt Q6PJW8)
Sequence of UniProt Q6PJW8 (Q6PJW8 whole entry, looked up): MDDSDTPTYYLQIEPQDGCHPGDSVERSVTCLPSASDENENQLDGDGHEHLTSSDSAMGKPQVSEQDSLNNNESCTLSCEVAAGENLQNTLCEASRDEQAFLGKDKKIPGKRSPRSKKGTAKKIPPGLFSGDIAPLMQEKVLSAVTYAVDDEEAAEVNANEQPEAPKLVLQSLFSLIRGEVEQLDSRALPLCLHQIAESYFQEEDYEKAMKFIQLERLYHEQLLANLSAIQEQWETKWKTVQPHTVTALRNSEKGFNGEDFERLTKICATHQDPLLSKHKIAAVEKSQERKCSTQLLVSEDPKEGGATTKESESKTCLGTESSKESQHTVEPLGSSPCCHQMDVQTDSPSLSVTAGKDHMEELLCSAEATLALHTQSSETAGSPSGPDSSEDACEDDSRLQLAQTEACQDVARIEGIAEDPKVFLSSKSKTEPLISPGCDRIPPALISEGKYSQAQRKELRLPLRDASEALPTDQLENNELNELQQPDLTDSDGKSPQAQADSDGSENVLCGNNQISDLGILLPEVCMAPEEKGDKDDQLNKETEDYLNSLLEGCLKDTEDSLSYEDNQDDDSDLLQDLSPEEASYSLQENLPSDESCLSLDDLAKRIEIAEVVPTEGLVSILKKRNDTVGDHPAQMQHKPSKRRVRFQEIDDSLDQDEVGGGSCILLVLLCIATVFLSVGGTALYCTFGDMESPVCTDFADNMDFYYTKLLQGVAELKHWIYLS
inactive: lapatinib 0.005 | pictilisib 0 | crizotinib 0.031 | [1] -0.022 | duvelisib -0.007 | gandotinib 0.033 | tozasertib 0.019 | doramapimod 0.005 | bafetinib 0.033 | [2] 0.025 | nilotinib 0.125 | [3] 0.029 | dasatinib 0.023 | [4] -0.123 | [5] 0 | quisinostat -0.005 | tipifarnib 0.054 | [6] -0.002 | [7] 0 | [8] 0.041

DMXL1 (UniProt Q9Y485)
inactive: lapatinib -0.003 | pictilisib -0.014 | crizotinib -0.021 | [1] 0.001 | duvelisib 0.007 | gandotinib -0.028 | tozasertib 0.002 | doramapimod 0.039 | bafetinib -0.01 | [2] 0.026 | nilotinib 0.03 | [3] 0.006 | dasatinib -0.017 | [4] -0.005 | [5] 0.025 | quisinostat -0.009 | tipifarnib -0.015 | [6] 0.01 | [7] 0.014 | [8] 0.034

COG2 (UniProt Q14746)
Sequence of UniProt Q14746 (Q14746 whole entry, looked up): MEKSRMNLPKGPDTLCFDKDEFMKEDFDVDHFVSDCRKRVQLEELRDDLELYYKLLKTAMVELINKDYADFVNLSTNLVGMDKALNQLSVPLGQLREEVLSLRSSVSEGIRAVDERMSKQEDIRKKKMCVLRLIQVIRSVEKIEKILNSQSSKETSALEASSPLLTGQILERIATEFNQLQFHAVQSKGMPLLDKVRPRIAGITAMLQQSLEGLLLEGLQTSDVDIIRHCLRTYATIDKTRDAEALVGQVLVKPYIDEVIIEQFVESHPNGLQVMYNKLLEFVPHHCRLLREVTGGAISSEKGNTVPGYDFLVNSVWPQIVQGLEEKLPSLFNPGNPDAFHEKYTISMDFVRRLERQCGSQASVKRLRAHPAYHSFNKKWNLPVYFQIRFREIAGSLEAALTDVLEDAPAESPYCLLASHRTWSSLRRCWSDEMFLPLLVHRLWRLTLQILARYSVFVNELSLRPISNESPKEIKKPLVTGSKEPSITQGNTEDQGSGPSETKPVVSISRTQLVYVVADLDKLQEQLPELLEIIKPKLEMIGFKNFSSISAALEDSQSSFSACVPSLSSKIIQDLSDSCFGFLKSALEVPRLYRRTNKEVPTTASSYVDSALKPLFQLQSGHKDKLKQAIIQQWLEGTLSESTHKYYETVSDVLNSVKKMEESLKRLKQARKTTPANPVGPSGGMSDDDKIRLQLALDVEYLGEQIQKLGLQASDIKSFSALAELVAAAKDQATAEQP
inactive: lapatinib -0.009 | pictilisib -0.03 | crizotinib -0.041 | [1] -0.025 | duvelisib 0.025 | gandotinib -0.118 | tozasertib 0.012 | doramapimod 0.009 | bafetinib -0.027 | [2] 0.02 | nilotinib 0.024 | [3] 0.008 | dasatinib -0.024 | [4] 0.096 | [5] -0.002 | quisinostat -0.029 | tipifarnib -0.06 | [6] 0.055 | [7] 0.001 | [8] 0.009

DGCR8 (UniProt Q8WYQ5)
Sequence of UniProt Q8WYQ5 (Q8WYQ5 whole entry, looked up): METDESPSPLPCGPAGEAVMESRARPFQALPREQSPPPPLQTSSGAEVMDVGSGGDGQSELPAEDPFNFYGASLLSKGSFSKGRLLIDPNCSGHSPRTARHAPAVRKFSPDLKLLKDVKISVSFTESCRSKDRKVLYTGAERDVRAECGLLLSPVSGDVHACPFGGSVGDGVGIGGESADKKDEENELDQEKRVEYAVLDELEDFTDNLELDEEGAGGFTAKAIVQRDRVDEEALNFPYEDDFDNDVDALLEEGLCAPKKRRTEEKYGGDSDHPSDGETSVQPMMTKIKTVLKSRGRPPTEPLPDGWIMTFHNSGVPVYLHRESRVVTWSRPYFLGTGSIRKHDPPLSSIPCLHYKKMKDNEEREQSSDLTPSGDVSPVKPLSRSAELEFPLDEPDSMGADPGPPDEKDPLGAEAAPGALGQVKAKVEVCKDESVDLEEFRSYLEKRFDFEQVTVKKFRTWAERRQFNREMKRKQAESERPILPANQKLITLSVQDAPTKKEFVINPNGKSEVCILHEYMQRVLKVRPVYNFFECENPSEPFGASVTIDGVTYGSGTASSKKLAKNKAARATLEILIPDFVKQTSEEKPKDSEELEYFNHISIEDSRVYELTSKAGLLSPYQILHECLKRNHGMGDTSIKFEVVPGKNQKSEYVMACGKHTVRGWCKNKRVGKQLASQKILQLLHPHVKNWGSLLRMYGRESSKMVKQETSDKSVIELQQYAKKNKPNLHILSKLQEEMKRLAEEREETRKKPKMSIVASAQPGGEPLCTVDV
inactive: lapatinib -0.023 | pictilisib -0.048 | crizotinib 0.039 | [1] -0.056 | duvelisib -0.014 | gandotinib -0.032 | tozasertib -0.012 | doramapimod 0.04 | bafetinib -0.009 | [2] 0.044 | nilotinib -0.01 | [3] -0.002 | dasatinib -0.061 | [4] -0.029 | [5] -0.02 | quisinostat -0.007 | tipifarnib 0.03 | [6] -0.032 | [7] -0.048 | [8] 0.003

DEF6 (UniProt Q9H4E7)
Sequence of UniProt Q9H4E7 (Q9H4E7 whole entry, looked up): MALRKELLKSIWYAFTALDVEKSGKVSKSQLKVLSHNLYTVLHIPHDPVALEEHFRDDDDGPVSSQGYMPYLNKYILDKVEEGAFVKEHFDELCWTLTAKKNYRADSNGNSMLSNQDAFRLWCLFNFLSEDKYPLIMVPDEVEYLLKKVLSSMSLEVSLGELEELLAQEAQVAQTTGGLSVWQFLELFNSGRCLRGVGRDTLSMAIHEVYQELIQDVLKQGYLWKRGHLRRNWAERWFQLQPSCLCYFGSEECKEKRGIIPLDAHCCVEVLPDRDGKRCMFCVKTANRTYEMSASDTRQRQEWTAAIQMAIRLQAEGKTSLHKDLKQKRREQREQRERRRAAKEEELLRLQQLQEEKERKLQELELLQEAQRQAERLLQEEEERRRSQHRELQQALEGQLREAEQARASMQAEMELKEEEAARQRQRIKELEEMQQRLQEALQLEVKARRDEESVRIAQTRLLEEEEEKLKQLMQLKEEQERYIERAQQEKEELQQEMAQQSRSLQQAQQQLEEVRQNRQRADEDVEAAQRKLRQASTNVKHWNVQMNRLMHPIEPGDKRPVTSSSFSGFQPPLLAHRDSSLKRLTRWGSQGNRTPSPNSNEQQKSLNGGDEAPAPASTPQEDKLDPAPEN
inactive: lapatinib -0.021 | pictilisib 0.057 | crizotinib -0.095 | [1] -0.049 | duvelisib 0.013 | gandotinib 0.032 | tozasertib 0.009 | doramapimod 0 | bafetinib 0.151 | [2] 0.188 | nilotinib -0.058 | [3] 0.046 | dasatinib -0.034 | [4] 0.033 | [5] 0.006 | quisinostat -0.044 | tipifarnib 0.027 | [6] 0.067 | [7] 0.044 | [8] -0.01

DLD (UniProt P09622)
inactive: lapatinib -0.003 | pictilisib 0.009 | crizotinib -0.001 | [1] -0.067 | duvelisib -0.012 | gandotinib 0.047 | tozasertib -0.016 | doramapimod -0.001 | bafetinib 0.005 | [2] 0.012 | nilotinib 0.02 | [3] 0.001 | dasatinib 0.003 | [4] 0.011 | [5] -0.022 | quisinostat -0.014 | tipifarnib 0.003 | [6] -0.015 | [7] -0.009 | [8] 0.005

DFFB (UniProt O76075)
inactive: lapatinib 0.003 | pictilisib -0.016 | crizotinib 0.023 | [1] 0.003 | duvelisib -0.008 | gandotinib 0.015 | tozasertib 0.049 | doramapimod -0.07 | bafetinib -0.028 | [2] -0.021 | nilotinib 0.192 | [3] -0.062 | dasatinib 0.008 | [4] 0.155 | [5] 0.012 | quisinostat 0.038 | tipifarnib -0.013 | [6] -0.049 | [7] 0.026 | [8] -0.047
